PubChem BioAssay (Tox21)
Records with an inconclusive call do not appear. Where a call stands in place of a potency, no number is given. The source made the active and inactive calls. Calls come from the whole dose curve.
Potency is the fitted concentration of half-maximal effect.

Experiment: qHTS assay to identify small molecule agonists of the progesterone receptor (PR) signaling pathway - cell viability counter screen (AID 1346799); note: nearly all actives have a fitted effect of over 45% in size
Conditions: PR-UAS-bla HEK293T viability, CellTiter-Glo luminescence, 16 h; series mostly up to 92.4 µM
From the text: National Center for Advancing Translational Sciences [NCATS]
NIH Chemical Genomics Center [NCGC]
U.S. Environmental Protection Agency [EPA]
National Institutes of Environmental Health Sciences [NIEHS]
National Toxicology Program [NTP]
U.S. Food and Drug Administration [FDA]
Progesterone receptor (PR), a nuclear hormone receptor, plays an important role in development, metabolic homeostasis and reproduction. It is activated by the steroid hormone progesterone. Endocrine disrupting chemicals (EDCs) and their interactions with steroid hormone receptors like PR causes disruption of normal endocrine function. To identify the compounds that stimulate PR signaling, a PR-UAS-bla GripTite cell line i.e. PR-UAS-bla HEK293T (Invitrogen, Carlsbad, CA, USA) containing a beta-lactamase reporter gene under the control of an UAS response element was used to screen Tox21 10K compound library. The cytotoxicity of the Tox21 compound library against the PR-bla cell line was tested in parallel by measuring the cell viability using CellTiter-Glo assay in the same wells.
Tox21 Assay Protocol Summary:
PR-UAS-bla HEK293T cells were dispensed at 3,000 cells/5 uL of assay medium containing 2% charcoal stripped FBS per well into black wall/clear-bottom 1536-well plates using a Multidrop Combi (ThermoFisher Scientific, Waltham, MA) dispenser. After the assay plates were incubated at a 37C and 5% CO2 for 6 hr, 23 nL of compounds dissolved in DMSO, positive controls or DMSO only was transferred to the assay plate by a Pintool station (Kalypsys, San Diego, CA). The plates were incubated at 37C and 5% CO2 for 16 hr. Then 1 uL of LiveBLAzer B/G FRET substrate was added using a Flying Reagent Dispenser (FRD, Aurora Discovery, San Diego, CA), the plates were incubated at room temperature for 2 hours, and fluorescence intensity was measured by an Envision plate reader (PerkinElmer, Shelton, CT). For cell viability readout that measures cytotoxicity, 4 uL/well of CellTiter-Glo reagent was added into the assay plates using a FRD. After 30 min incubation at room temperature, the luminescence intensity in the plates was measured using a ViewLux (PerkinElmer) plate reader.
In the case of `CC(=O)[O-].CC(=O)[O-].CC(=O)[O-].[Cr+3]`, the Potency is reported as “inactive”. For `CCOC(=O)CCN(SN(C)C(=O)Oc1cccc2c1OC(C)(C)C2)C(C)C`, the Potency was “inactive”. In the case of `O=c1c2ccccc2c(=O)c2c1cc(Cl)c1[nH]c3c([nH]c12)c(Cl)cc1c(=O)c2ccccc2c(=O)c13`, the Potency is reported as “inactive”. In the case of `ClC(Cl)C(Cl)(Cl)Cl`, the Potency is reported as “inactive”. In the case of `O=C(O)CCCCCCNC1c2ccccc2CCc2ccccc21`, the Potency is reported as “inactive”. For `CCC[CH2][Sn]([CH2]CCC)([CH2]CCC)[O][Sn]([CH2]CCC)([CH2]CCC)[CH2]CCC`, the Potency was 1.89 µM (active). For `Oc1cccc(Cl)c1Cl`, the Potency was 27.4 µM (active). In the case of `O=[N+]([O-])c1ccc(Cl)c(Cl)c1Cl`, the Potency is reported as “inactive”. For `Clc1ccc(C(Cl)(Cl)Cl)cc1Cl`, the Potency was “inactive”. With `BrCCCBr` the Potency was “inactive”. With `CC(Cc1ccc(OCC(=O)O)cc1)NCC(O)c1csc(C(F)(F)F)n1` (stereo not given) the Potency was “inactive”. With `CN1C(=O)[C@@H](NC(=O)c2cc3ccccc3[nH]2)N=C(c2ccccc2)c2ccccc21` the Potency was “inactive”. For `O=C(CCCCl)c1ccc(F)cc1`, the Potency was “inactive”. In the case of `CCc1cccc(C)c1N(C(=O)CCl)[C@@H](C)COC`, the Potency is reported as “inactive”. With `O=[N+]([O-])c1ccccc1-c1ccccc1` the Potency was “inactive”. In the case of `C=CCBr`, the Potency is reported as “inactive”. In the case of `O=NN(CCO)CCO`, the Potency is reported as “inactive”. With `COC(=O)C(C)N(C(=O)c1ccco1)c1c(C)cccc1C` (stereo not given) the Potency was “inactive”. In the case of `C=C(C)C(=O)[O][Sn]([CH2]CCC)([CH2]CCC)[CH2]CCC`, the Potency is reported as 2.17 µM (active). With `ClCBr` the Potency was “inactive”. In the case of `[C-]1=CC=CC1.[Cl][Zr+2][Cl].c1cc[cH-]c1`, the Potency is reported as “inactive”. With `CCOP(=S)(OCC)Oc1cc(C)nc(N(CC)CC)n1` the Potency was “inactive”. With `C[N+]1(C)[C@@H]2CC[C@H]1CC(OC(=O)C(CO)c1ccccc1)C2` (stereo not given in full) the Potency was “inactive”. For `CCCCN(CCCC)C(=S)S`, the Potency was “inactive”. In the case of `CCn1cc[n+](C)c1` (tested in a mixture with another compound), the Potency is reported as “inactive”. In the case of `CCCC[N+]1(C)CCCC1` (tested in a mixture with another compound), the Potency is reported as “inactive”. With `CC(Cl)CCl` (stereo not given) the Potency was “inactive”. With `CCOP(=O)(Sc1ccccc1)Sc1ccccc1` the Potency was “inactive”. In the case of `CCCCn1cc[n+](C)c1` (tested in a mixture with another compound), the Potency is reported as “inactive”. For `COc1ccc2c(c1OC)C(=O)O[C@@H]2[C@H]1c2cc3c(cc2CCN1C)OCO3`, the Potency was “inactive”. With `CN1CCc2cc3c(cc2C1O)OCO3` (stereo not given) the Potency was “inactive”. With `O=C(N[C@H]1N=C(c2ccccc2F)c2cccc3c2N(CC3)C1=O)c1cc2ccccc2[nH]1` the Potency was “inactive”. In the case of `C1=CCC=C1`, the Potency is reported as “inactive”. In the case of `CCN(CC)Cc1nccn1-c1ccc([N+](=O)[O-])cc1C(=O)c1ccccc1Cl`, the Potency is reported as “inactive”. With `CC(=O)[O][Sn]([c]1ccccc1)([c]1ccccc1)[c]1ccccc1` the Potency was 0.433 µM (active). With `Cc1ccn2nc(S(=O)(=O)Nc3c(F)cccc3F)nc2n1` the Potency was “inactive”. In the case of `Oc1cc(Cl)c(Cl)c(Cl)c1Cl`, the Potency is reported as “inactive”. For `O=S1(=O)OCC2C(CO1)C1(Cl)C(Cl)=C(Cl)C2(Cl)C1(Cl)Cl` (stereo not given), the Potency was “inactive”. In the case of `CC(C)N(C(=O)CCl)c1ccccc1`, the Potency is reported as “inactive”. For `CNC(=O)/C=C(\C)OP(=O)(OC)OC`, the Potency was “inactive”.
